Measurements from PubChem BioAssay (NCI).
Compounds without any hit were thinned out: in the full panel of roughly 79,000, 15% have a hit. No stated cut-off is given here; in the data, active means growth inhibition above about 70%; inactive means the rest.

How the values were obtained:
[1] = NCI Yeast Anticancer Drug Screen. Data for the rad50 strain (AID 155);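 further: 0% = growth of vehicle-only cultures of the same strain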; conditions: S. cerevisiae rad50 strain growth inhibition; at 50.0 µM; hits give high values
In short: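 Genetically altered yeast (DNA repair pathway); compound treatment; growth inhibition vs vehicle ctrl.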

[2] = NCI Yeast Anticancer Drug Screen. Data for the mec2-1 strain (AID 157); conditions: S. cerevisiae mec2-1 strain, at 50.0 µM, hits give high values
In short: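 Growth inhibition is read against vehicle-treated controls after compound exposure of the mec2-1 yeast strain, which is defective in DNA damage repair or cell cycle control.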

[3] = NCI Yeast Anticancer Drug Screen. Data for the sgs1 mgt1 strain (AID 161);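 further: 0% = growth of cultures given vehicle only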; conditions: S. cerevisiae sgs1 mgt1 strain, at 50.0 µM, hits give high values
In short: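 Growth of a repair-deficient yeast mutant was monitored after compound treatment and expressed as inhibition relative to vehicle-treated cultures.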

[4] = NCI Yeast Anticancer Drug Screen. Data for the cln2 rad14 strain (AID 165);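 further: 0% = growth equal to vehicle treated cultures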; conditions: S. cerevisiae cln2 rad14 strain, at 50.0 µM, hits give high values
In short: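 Growth inhibition, relative to vehicle-treated controls, is the read-out. The test organism is a yeast strain with defined genetic alterations, cln2 rad14.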

[5] = NCI Yeast Anticancer Drug Screen. Data for the bub3 strain (AID 167); conditions: S. cerevisiae bub3 mutant strain, at 50.0 µM, hits give high values
In short: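 Yeast carrying a defined mutation is treated with each compound, and growth is compared with that of vehicle-exposed cells to give inhibition.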

[6] = NCI Yeast Anticancer Drug Screen. Data for the mlh1 rad18 strain (AID 175); conditions: S. cerevisiae mlh1 rad18 strain growth inhibition; at 50.0 µM; hits give high values
In short: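 Cells of a genetically altered yeast strain, deficient in DNA damage repair, were treated with compound. Their growth was then compared with that of vehicle-treated cultures to give inhibition.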

Measured: growth inhibition

COc1ccc(-c2nnc(-c3ccc(OC)cc3)nn2)cc1
inactive: [1] 1.8% | [2] 15.7% | [3] -7.1% | [4] -11.8% | [5] 4.2% | [6] -3%

COC[N+](C)(C)C
inactive: [1] -2.55% | [2] -6.25% | [3] -7.6% | [4] 2.4% | [5] 7.2% | [6] 10.5%

[Cl][Ce]([Cl])[Cl]
inactive: [1] 28.1% | [2] 14.2% | [3] 24.9% | [4] 16.4% | [5] 24.1% | [6] 15.6%

CCOC(=O)NCS(=O)(=O)N1CCOCC1
inactive: [1] 25.6% | [2] 9.25% | [3] 8% | [4] 19.6% | [5] 3.45% | [6] 9.7%

C#CC(C)(CC)OC(C)=O (stereo unspecified)
inactive: [1] 44.3% | [2] -16.4% | [3] 7.6% | [4] -23% | [5] 19.9% | [6] 20.3%

COC(=O)c1ccc2c(c1)nnn2C(C)=O
inactive: [1] -9.55% | [2] -12.7% | [3] -7.25% | [4] -21.9% | [5] 1.7% | [6] 4.65%

O=C(ON=C1c2ccccc2C(Br)C(Br)c2ccccc21)c1cc([N+](=O)[O-])cc([N+](=O)[O-])c1 (stereo unspecified)
inactive: [1] 15.8% | [2] 8.85% | [3] 28.8% | [4] -0.6% | [5] 21.1% | [6] 27.5%

O=C(NC1CCCCC1)c1ccccc1Cl
inactive: [1] 23.6% | [2] -9.75% | [3] -15.3% | [4] 24.2% | [5] -10.2% | [6] 10.3%

COC(=O)CC(NC(=O)CNC(=O)OCc1ccccc1)C(=O)NCC(=O)Oc1ccc([N+](=O)[O-])cc1 (stereo unspecified)
inactive: [1] 21% | [2] 2% | [3] 18.8% | [4] 15.1% | [5] -0.65% | [6] 12%

c1ccc(C2N3CCCCC3[C@@H]3c4[nH]c5ccccc5c4CCN23)nc1 (stereo partly specified)
inactive: [1] -26.8% | [2] -36.5% | [3] -6.5% | [4] 13.3% | [5] -25.9% | [6] -4.1%

O=S(=O)(O)C1CC2C(c3ccccc31)N1ON2O1 (stereo unspecified)
inactive: [1] 54.8% | [2] -2.05% | [3] 10.3% | [4] 3.75% | [5] -14.7% | [6] -0.95%

COc1ccccc1N=Nc1c(O)n(-c2ccccc2C)c(=S)n(-c2ccccc2OC)c1=O
inactive: [1] 38.4% | [2] -9.7% | [3] 19.1% | [4] -12.8% | [5] -3.95% | [6] 3.2%

c1ccc([Si](c2ccccc2)(c2ccccc2)c2ccc(-c3ccc([Si](c4ccccc4)(c4ccccc4)c4ccccc4)cc3)cc2)cc1
inactive: [1] 1.1% | [2] -0.75% | [3] -8.3% | [4] -4.35% | [5] -0.05% | [6] -15.9%

O=C[C@@H](CO)O[C@H](C=O)c1c[nH]c(=O)[nH]c1=O
inactive: [1] -24.1% | [2] -13.2% | [3] -23.9% | [4] -10.5% | [5] -36.5% | [6] -54.5%

Nc1cc(N)nc(S(=O)O)n1
inactive: [1] 18.9% | [2] 2.85% | [3] 16.1% | [4] 10.7% | [5] 19.8% | [6] 35.9%

CC(O)CNC(=O)Nc1ccccc1 (stereo unspecified)
inactive: [1] -26.9% | [2] -26.8% | [3] -9.8% | [4] -5.25% | [5] 3.95% | [6] -17.6%

CC1OC(OC(=O)c2ccc([N+](=O)[O-])cc2)CC(OC(=O)c2ccc([N+](=O)[O-])cc2)C1OC(=O)c1ccc([N+](=O)[O-])cc1 (stereo unspecified)
inactive: [1] 18.4% | [2] 5.45% | [3] -10.2% | [4] 24.7% | [5] 1.6% | [6] -24.8%

Cc1ccc(CO)cc1C
inactive: [1] 4.75% | [2] -8.5% | [3] -2.2% | [4] -6.55% | [5] -1.35% | [6] -0.15%

CC1=NN(c2nc(N)nc(CSc3cc(Cl)c(C)cc3S(N)(=O)=O)n2)C(C)(C)C1
inactive: [1] -15.5% | [2] -8.7% | [3] 12.2% | [4] -8.35% | [5] -18.1% | [6] -4.95%

CCCCCCCCCCCCOc1ccc2ccccc2c1
inactive: [1] -7.2% | [2] 15.9% | [3] 0.85% | [4] -17.6% | [5] -6.45% | [6] -8.15%

NC(CCSc1ccccc1)C(=O)O (stereo unspecified)
inactive: [1] -0.7% | [2] 8.35% | [3] -9.85% | [4] -34.5% | [5] -29.3% | [6] -5.45%
